# PubChem BioAssay (Tox21)
# A number with no mark means an inactive call. Results filed as inconclusive are left out. Active and inactive are the calls of the source. Unless noted, the call rests on the fitted dose curve; in most records, active means well fitted curve in the direction sought with a large enough effect in the repeat runs; inconclusive means weak or mixed curves; inactive means flat fitted curve, though single readings scatter.
# System: not listed separately
# Assay: qHTS assay to test for compound auto fluorescence at 460 nm (blue) in HepG2 cells (AID 720687)
# Details: autofluorescence 405/460 nm, 1 h; series mostly up to 91.3 µM; fluorescence, % of fluorescent control: at the top concentration
# How it was run: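 Cells (2,000/well in MEM with 10% FBS) attached overnight at 37 C, then were exposed to compound or DMSO for 1 hr at 37 C, 5% CO2. Fluorescence read at Ex/Em 405/460 nm, expressed as triamterene-equivalent signal.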
# On the % scale 0 is the no-effect control and ±100 the full control effect.
Compound,"fluorescence, % of fluorescent control",outcome
COc1nn(C(=O)NS(=O)(=O)c2ccccc2OC(F)(F)F)c(=O)n1C,0.0055%,–
COC(C)(C)CCC[C@H](C)C/C=C/C(C)=C/C(=O)OC(C)C,0.158%,–
O=C1NCN(c2ccccc2)C12CCN(CCCOc1ccc(F)cc1)CC2,-0.0029% [at 46 µM],–
CCC(Cl)CCl (configuration not stated),0.0706%,–
CCCC(=O)Cl,0.118%,–
O=[Se]=O,0.0718% [at 46 µM],–
O=C(C(Cl)(Cl)Cl)C(Cl)(Cl)Cl,0.0651% [at 95.7 µM],–
CN(N=O)c1ccc([N+](=O)[O-])cc1,-0.152%,–
CC(=O)NC1CCSC1=O (configuration not stated),–,inactive
ClP(Cl)(Cl)(Cl)Cl,-0.001%,–
O=Cc1ccc2c(c1)OCO2,-0.0287%,–
O=S(=O)(O)C(F)(F)C(F)(F)C(F)(F)C(F)(F)F,2.08% [at 95.7 µM],–
CCn1cc[n+](C)c1,–,inactive
Oc1ccc(Cl)c(Cl)c1Cl,0.0294% [at 95.7 µM],–
O=[N+]([O-])c1ccc(F)c([N+](=O)[O-])c1,–,inactive
CNP(=O)(OC)Oc1ccc(C(C)(C)C)cc1Cl (configuration not stated),-0.0069%,–
O=C(CBr)c1ccccc1,0.0585%,–

Compound,"fluorescence, % of fluorescent control",outcome
C=COC(C)=O,-0.123% [at 95.7 µM],–
CC1C(=O)C[C@]2(C(C)C)C[C@H]12 (some centres not stated),-0.0259%,–
COc1nn(CSP(=S)(OC)OC)c(=O)s1,0.173%,–
CCc1ccc(C(=O)NN(C(=O)c2cc(C)cc(C)c2)C(C)(C)C)cc1,-0.505%,–
CCOP(O)OCC,-0.0105%,–
CCCCCCCCCCOC(=O)c1ccccc1C(=O)OCCCCCCCCCC,0.0082%,–
CCCC(Cn1cncn1)c1ccc(Cl)cc1Cl (configuration not stated),-0.0731%,–
CCOC(=O)COc1cc(-c2nn(C)c(OC(F)F)c2Cl)c(F)cc1Cl,-0.0814%,–
O=C(Nc1ccccc1)Nc1cnns1,-0.328%,–
CC(=O)[C@H]1CC[C@H]2[C@@H]3CC[C@H]4C[C@](C)(O)CC[C@]4(C)[C@H]3CC[C@]12C,-0.0145% [at 46 µM],–
CCOP(=S)(OCC)SCSCC,0.0232%,–
O=C(CCl)c1ccc(Cl)cc1Cl,–,inactive
O=C(OC1CCCCC1)c1ccccc1C(=O)OC1CCCCC1,0.0455% [at 95.7 µM],–
NCC(CC(=O)O)c1ccc(Cl)cc1 (configuration not stated),-0.0194% [at 46 µM],–
CN1[C@@H]2CC[C@H]1CC(OC(=O)c1cc(Cl)cc(Cl)c1)C2 (some centres not stated),-0.103% [at 46 µM],–
Clc1cc(Cl)c(Cl)c(Cl)c1,-0.0057%,–
ClCCCCBr,-0.0658%,–

# Target: Glucocorticoid receptor (Homo sapiens) (UniProt P04150)
# Sequence (P04150 whole entry, looked up): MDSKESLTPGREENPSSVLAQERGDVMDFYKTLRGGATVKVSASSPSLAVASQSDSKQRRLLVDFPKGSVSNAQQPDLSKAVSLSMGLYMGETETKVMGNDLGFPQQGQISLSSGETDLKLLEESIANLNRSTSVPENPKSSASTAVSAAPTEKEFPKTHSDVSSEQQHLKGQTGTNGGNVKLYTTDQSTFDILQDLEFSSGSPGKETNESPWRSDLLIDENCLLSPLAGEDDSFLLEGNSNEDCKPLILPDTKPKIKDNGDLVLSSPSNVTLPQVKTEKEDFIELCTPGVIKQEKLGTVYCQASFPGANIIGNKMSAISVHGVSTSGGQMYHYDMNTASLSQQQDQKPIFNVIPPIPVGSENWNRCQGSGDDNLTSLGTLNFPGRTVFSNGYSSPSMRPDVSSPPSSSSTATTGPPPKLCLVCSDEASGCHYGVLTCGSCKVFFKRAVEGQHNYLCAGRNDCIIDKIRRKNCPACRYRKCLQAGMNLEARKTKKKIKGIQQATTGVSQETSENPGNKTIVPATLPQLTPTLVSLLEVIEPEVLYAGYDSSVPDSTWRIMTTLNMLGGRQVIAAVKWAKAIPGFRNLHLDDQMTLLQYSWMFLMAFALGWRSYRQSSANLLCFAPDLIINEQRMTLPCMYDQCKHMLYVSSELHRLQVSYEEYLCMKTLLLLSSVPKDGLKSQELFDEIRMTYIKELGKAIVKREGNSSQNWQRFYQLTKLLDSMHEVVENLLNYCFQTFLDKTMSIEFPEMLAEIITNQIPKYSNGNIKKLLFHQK
# Assay: qHTS assay to identify small molecule agonists of the glucocorticoid receptor (GR) signaling pathway (AID 720691; active means well fitted activation curve with a large enough effect in the signal ratio in the repeat runs, not every such curve was filed as active; the % refers to the signal ratio)
# Details: GR-bla HeLa, beta-lactamase reporter ratio, 18 h; series mostly up to 62.4 µM; activation: at the top concentration
# How it was run: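 Fluorescence intensity from LiveBLAzer B/G FRET substrate (2 h, room temperature) reports beta-lactamase expression driven by the glucocorticoid response element in GR-bla HeLa cells after 18 h compound exposure at 37 C.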
Compound,activation,outcome
O=C1NCN(c2ccccc2)C12CCN(CCCOc1ccc(F)cc1)CC2,-4.39%,–
O=[Se]=O,-8.56%,–
O=C(C(Cl)(Cl)Cl)C(Cl)(Cl)Cl,-1.51% [at 79.2 µM],–
CN(N=O)c1ccc([N+](=O)[O-])cc1,-9.6%,–
CC(=O)NC1CCSC1=O (configuration not stated),–,inactive
O=S(=O)(O)C(F)(F)C(F)(F)C(F)(F)C(F)(F)F,-5.57% [at 79.2 µM],–
CNP(=O)(OC)Oc1ccc(C(C)(C)C)cc1Cl (configuration not stated),6.6%,–
O=C(CBr)c1ccccc1,0.976% [at 79.2 µM],–
COc1nn(CSP(=S)(OC)OC)c(=O)s1,10.5%,–
CCc1ccc(C(=O)NN(C(=O)c2cc(C)cc(C)c2)C(C)(C)C)cc1,-4.69%,–
CCOP(O)OCC,2.58%,–
CC(=O)[C@H]1CC[C@H]2[C@@H]3CC[C@H]4C[C@](C)(O)CC[C@]4(C)[C@H]3CC[C@]12C,-0.408%,–
CCOP(=S)(OCC)SCSCC,1.11%,–
O=C(OC1CCCCC1)c1ccccc1C(=O)OC1CCCCC1,0.971% [at 79.2 µM],–
NCC(CC(=O)O)c1ccc(Cl)cc1 (configuration not stated),-1.23%,–
CN1[C@@H]2CC[C@H]1CC(OC(=O)c1cc(Cl)cc(Cl)c1)C2 (some centres not stated),0.0349%,–
Clc1cc(Cl)c(Cl)c(Cl)c1,-4.51%,–
ClCCCCBr,-0.613% [at 79.2 µM],–

# Target: Glucocorticoid receptor (Homo sapiens) (UniProt P04150)
# Assay: qHTS assay to identify small molecule antagonists of the glucocorticoid receptor (GR) signaling pathway (AID 720692; active means well fitted inhibition curve with a large enough effect in the signal ratio in the repeat runs, not every such curve was filed as active; the % refers to the signal ratio; further: potency means the concentration at half of the fitted maximal effect)
# Details: GR-bla HeLa, beta-lactamase FRET ratio, dexamethasone-stimulated, 18 h; series mostly up to 58.5 µM; activity change, negative = inhibition: at the top concentration
# How it was run: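 HeLa GR-bla cells; cmpd + dex 5 nM final, 18 h 37 C; LiveBLAzer B/G FRET substrate 2 h RT; fluorescence intensity read. Antagonist mode, qHTS.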
Compound,"activity change, negative = inhibition",Potency
COc1nn(C(=O)NS(=O)(=O)c2ccccc2OC(F)(F)F)c(=O)n1C,-3.56%,–
CCCC(=O)Cl,-2.39%,–
O=[Se]=O,0.557%,–
O=C(C(Cl)(Cl)Cl)C(Cl)(Cl)Cl,-2.09% [at 78.9 µM],–
CN(N=O)c1ccc([N+](=O)[O-])cc1,-16.4%,–
CC(=O)NC1CCSC1=O (configuration not stated),-13%,–
ClP(Cl)(Cl)(Cl)Cl,1.27% [at 78.9 µM],–
O=S(=O)(O)C(F)(F)C(F)(F)C(F)(F)C(F)(F)F,-31.5% [at 78.9 µM],–
Oc1ccc(Cl)c(Cl)c1Cl,17.1% [at 78.9 µM],–
CCOP(O)OCC,14.8%,–
CCCC(Cn1cncn1)c1ccc(Cl)cc1Cl (configuration not stated),–,49 µM (active)
CCOC(=O)COc1cc(-c2nn(C)c(OC(F)F)c2Cl)c(F)cc1Cl,1.66%,–
O=C(Nc1ccccc1)Nc1cnns1,-9.05%,–
CC(=O)[C@H]1CC[C@H]2[C@@H]3CC[C@H]4C[C@](C)(O)CC[C@]4(C)[C@H]3CC[C@]12C,-11.7%,–
NCC(CC(=O)O)c1ccc(Cl)cc1 (configuration not stated),11%,–
